Inconclusive results are not listed. Calls of active or inactive are those of the source. The call rests on the fitted dose curve; in most records, active means well fitted inhibition curve with a large enough effect; inconclusive means small, poorly fitted or top-dose-only effect; inactive means flat fitted curve, though single readings scatter.
How the values were obtained:
Test in all cases: qHTS profiling for inhibitors of Plasmodium falciparum proliferation (AID 504749); further: nearly all actives have a fitted effect of over 60% in size
Conditions in all cases: P. falciparum in erythrocytes, SYBR Green DNA, 72 h
3D7 = tested on: 3D7
Outline: (§1)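 P. falciparum-infected erythrocytes (0.3% parasitemia, 2.5% hematocrit final) were exposed to compounds for 72 h at 37 C in 5% CO2, then lysed with SYBR Green buffer overnight at room temperature; parasite DNA fluorescence was normalized to artemisinin and DMSO controls.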

7G8 = tested on: 7G8
Outline: as §1

AA1029 = tested on: AA1029
Outline: as §1

AS120 = tested on: AS120
Outline: as §1

ATS189 = tested on: ATS189
Outline: as §1

ATS95 = tested on: ATS95
Outline: as §1

C2A = tested on: C2A
Outline: as §1

CP185 = tested on: CP185
Outline: as §1

CP191 = tested on: CP191
Outline: as §1

CP192 = tested on: CP192
Outline: as §1

Measured: Potency
Potency means the concentration at half of the fitted maximal effect.

CC[C@]1(O)CC2CN(CCc3c([nH]c4ccccc34)[C@@](C(=O)OC)(c3cc4c(cc3OC)N(C)[C@H]3[C@@](O)(C(=O)OC)[C@H](OC(C)=O)[C@]5(CC)C=CCN6CC[C@]43[C@@H]65)C2)C1 (stereo not given in full)
active: 3D7 794 nM | 7G8 1120 nM | AA1029 1410 nM | AS120 2510 nM | ATS189 4470 nM | ATS95 3550 nM | C2A 2820 nM | CP185 3550 nM | CP191 2820 nM | CP192 4260 nM

CC(=O)O[C@H]1C(=O)[C@@]2(C)[C@H]([C@H](OC(=O)c3ccccc3)[C@]3(O)C[C@H](OC(=O)[C@H](O)[C@@H](NC(=O)c4ccccc4)c4ccccc4)C(C)=C1C3(C)C)[C@]1(OC(C)=O)CO[C@@H]1C[C@@H]2O
active: 3D7 282 nM | 7G8 398 nM | AA1029 562 nM | AS120 398 nM | ATS189 631 nM | ATS95 631 nM | C2A 355 nM | CP185 199 nM | CP191 178 nM | CP192 675 nM

Reference: PubChem BioAssay (NCATS)
